Several values for one entry are separate records, joined by “and”; a condition that tells them apart may be missing. Equal values may be shown once. The panel holds about 83,000 compounds, 20% with a hit somewhere; the sample as a whole holds those more often.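 How to read the values: 0–100, growth inhibition (40 = 60% inhibited); 0, no net growth; -100 to 0, cell death (-40 = 40% of starting cells died; -100 = all dead).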 Activity calls are given as the source filed them. Rule for the calls: active = growth percent below 10; inactive = the rest.

The test relates to CAKI-1 renal. In words: NCI-60 one-dose screen, 48 h (100 = growth as untreated, 0 = no growth, -100 = all killed). To be noted: 10 µM unless noted.
With `CCOc1ccc(Nc2c3ccccc3nc3ccccc23)cc1`, the growth is 91.3% (inactive) and 6.56% (active) and -17% (active).
With `CCOc1ccc2cc(-c3nn(CC4CCN(C)CC4)c4ncnc(N)c34)ccc2c1` the figure was 87.6% (inactive) and 85.5% (inactive); with `C[N+](C)(C)CN1C(=O)c2ccccc2C1=O`, 94.4% (inactive); with `S=C(S)N1CCCC1`, 124% (inactive).
For the molecule `O=C1C2=C(C(=O)c3ccccc31)C(O)(S(=O)(=O)O)C(O)(S(=O)(=O)O)C1N=CC=CC21` (stereo not drawn), the growth is 21.9% (inactive) and 15.8% (inactive).
With `Cc1cc(O)c2c(c1)C(=O)c1cc(O)cc(O)c1C2=O` the figure was 72.2% (inactive) and 95.2% (inactive).
As to `CCN(CC)CCC(CNc1ccnc2cc(Cl)ccc12)c1ccc(OC)cc1` (stereo not drawn), the growth was 55.6% (inactive) and 21.6% (inactive).
With `O=[N+]([O-])c1ccc2nc3c4ccccc4c4ccccc4c3nc2c1`, the growth is 77.9% (inactive).
With `COc1cc2nc(N3CCC[C@@H](NC(=O)C4COc5ccccc5O4)C3)nc(N)c2cc1OC` (stereo partly drawn), the growth is 92% (inactive) and 89.6% (inactive).
As for `NC(=S)NN=C1CCC(C2CCCCC2)CC1` (stereo not drawn), the figure is 81.9% (inactive) and 96.2% (inactive); as for `CCOC(=O)c1sc(N)nc1-c1ccccc1`, 103% (inactive); as for `Cc1ccc2nc3c(nc2c1)-c1cccc2cccc-3c12`, 79.1% (inactive).
In the case of `CC(C)N=c1cc2n(-c3ccc(Cl)cc3)c3ccccc3nc-2cc1Nc1ccc(Cl)cc1`, the growth is 40.5% (inactive) and 22.6% (inactive) and 5.83% (active).

Source of the values: PubChem BioAssay (NCI).
